These results are taken from article PMC4336329 (PLoS ONE, 2015).

Hit rate of the full screen: of about 310,000 compounds, about 2,200 (0.71%) showed an effect of 50% or more. The effect is printed as a negative number. The entries come from a sample that favours strong results as a whole.

The assay deals with human ether-à-go-go-related gene (hERG) potassium channel (human, UniProt Q12809). The experiment in a line: primary screen, population patch clamp on CHO cells stably expressing hERG; higher = less effect of the substance. The protocol: Briefly, Chinese hamster ovary (CHO) cells stably expressing the hERG channel were dislodged from tissue culture flasks and dispensed into PPC plates. […] During the recording, background leak currents were estimated by a 100 ms step to -80 mV from an initial holding potential of -70 mV and subtracted from the subsequent current measurement. The campaign was conducted in two phases using slight differences in recording protocol. In the first phase, the initial voltage pulse used a 100 ms step to -30 mV from a holding potential of -70 mV, a 2 s conditioning step to +25 mV, and a 2 s test step to -30 mV. During the second phase of the screen, the potential during the conditioning step was raised to +45 mV. In both phases of the campaign, a secondary voltage pulse was applied using the same parameters as the second phase initial pulse. The initial and secondary pulses were applied in the absence of compound, and upon application of 1 μM and 10 μM test concentrations. Small molecule effects on hERG current density were quantified by […].
Sequence of human ether-à-go-go-related gene (hERG) potassium channel (Q12809 whole entry, looked up): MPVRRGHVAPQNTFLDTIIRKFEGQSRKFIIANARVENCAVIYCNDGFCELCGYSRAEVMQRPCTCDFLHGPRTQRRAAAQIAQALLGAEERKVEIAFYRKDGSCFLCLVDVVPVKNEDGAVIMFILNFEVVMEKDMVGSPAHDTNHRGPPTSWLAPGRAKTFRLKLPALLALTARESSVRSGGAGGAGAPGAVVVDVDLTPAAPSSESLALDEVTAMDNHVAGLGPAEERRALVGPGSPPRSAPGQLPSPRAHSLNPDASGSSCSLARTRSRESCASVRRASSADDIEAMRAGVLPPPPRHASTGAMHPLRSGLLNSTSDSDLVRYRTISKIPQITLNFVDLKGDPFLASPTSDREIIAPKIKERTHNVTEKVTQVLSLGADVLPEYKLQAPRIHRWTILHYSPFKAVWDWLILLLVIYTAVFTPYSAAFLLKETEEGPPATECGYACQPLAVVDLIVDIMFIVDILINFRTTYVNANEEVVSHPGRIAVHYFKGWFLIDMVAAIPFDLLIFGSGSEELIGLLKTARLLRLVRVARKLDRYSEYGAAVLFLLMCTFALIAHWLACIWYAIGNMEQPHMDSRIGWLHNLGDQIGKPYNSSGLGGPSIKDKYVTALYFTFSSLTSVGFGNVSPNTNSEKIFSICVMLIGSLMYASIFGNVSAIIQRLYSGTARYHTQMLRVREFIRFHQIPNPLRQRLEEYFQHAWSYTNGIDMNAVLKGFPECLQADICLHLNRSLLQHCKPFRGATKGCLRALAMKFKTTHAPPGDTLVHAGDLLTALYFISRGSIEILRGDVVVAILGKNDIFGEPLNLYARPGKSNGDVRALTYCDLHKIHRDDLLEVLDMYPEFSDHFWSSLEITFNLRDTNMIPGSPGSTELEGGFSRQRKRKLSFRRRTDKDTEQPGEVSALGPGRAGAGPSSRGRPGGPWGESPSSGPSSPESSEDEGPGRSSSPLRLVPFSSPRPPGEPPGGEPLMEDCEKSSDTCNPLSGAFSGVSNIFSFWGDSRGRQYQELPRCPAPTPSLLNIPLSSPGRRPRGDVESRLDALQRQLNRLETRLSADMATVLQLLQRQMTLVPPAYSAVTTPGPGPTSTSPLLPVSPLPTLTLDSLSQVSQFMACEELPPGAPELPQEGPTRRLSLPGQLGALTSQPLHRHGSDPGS
Turning to `Cc1ccc(C(=O)Oc2coc(CSc3nnc(NC(=O)c4cccs4)s3)cc2=O)cc1`, the “hERG current change (%, negative = inhibition) at 1uM” value is given as 13.4%. Then `CN(C(=O)c1ccc(Cl)nc1)C1(c2ccccc2Cl)CCCCC1=O` (stereo not shown), with 5.36%; and `COc1cc(OC)cc(C(=O)OCC(=O)N(C)c2ccccc2)c1`, with 9.32%. The figure for `Cc1occc1-c1nnc(SCC(=O)NC2CCCC2)n1C` is 13.5%. With `COc1cc(C(CCN2CCN(c3ccccc3)CC2)c2c(OC)cc(OC)c3c(C)cc(=O)oc23)cc(OC)c1OC` (stereo not shown), the “hERG current change (%, negative = inhibition) at 1uM” value is given as 9.23%. With `COc1ccc(C(=O)N2CCN(Cc3ccccc3[N+](=O)[O-])CC2)cc1.O=C(O)C(=O)O`, the “hERG current change (%, negative = inhibition) at 1uM” value is on record as -20.9%.

Consider `Cc1ccccc1NC(=O)/C(=C\c1cccs1)NC(=O)c1ccco1`, for which the “hERG current change (%, negative = inhibition) at 1uM” value is on record as -3.3%. With `COc1ccccc1OCCCC(=O)NC(C)c1ccccc1` (stereo not shown), the “hERG current change (%, negative = inhibition) at 1uM” value stood at 8%. For `Cc1ccc(C(=O)Nc2cnc3ccccc3c2)cc1`, the “hERG current change (%, negative = inhibition) at 1uM” value came to 6.66%. For the compound `O=C(c1cccnc1NCc1ccc(F)cc1)N1CCOCC1`, the “hERG current change (%, negative = inhibition) at 1uM” value is given as 5.16%. Turning to `O=C(C1CCN(C2CCN(Cc3ccc4cc(F)ccc4n3)CC2)CC1)N1CCCC1`, the “hERG current change (%, negative = inhibition) at 1uM” value is -78.3%. Regarding `COc1ccccc1NC(=O)CN1CCN(CC(=O)Nc2ccc3c(c2)OCCO3)CC1`, the “hERG current change (%, negative = inhibition) at 1uM” value is on record as -10.6%. On to `O=C(CSc1nc2ccccc2c(=O)n1Cc1ccco1)N1CCCC1`, for which the “hERG current change (%, negative = inhibition) at 1uM” value is reported as -81.3%. Take `CCn1c(N2CCN(Cc3ccc([N+](=O)[O-])cc3)CC2)nc2ccccc21.Cl`: the “hERG current change (%, negative = inhibition) at 1uM” value is reported as -81.2%. On to `CCOC(=O)c1[nH]c2ccc(OC)cc2c1NC(=O)OC`, for which the “hERG current change (%, negative = inhibition) at 1uM” value came to 9.33%. Consider `CO/N=C/c1ccc(N2CCN(C(=O)c3ccc(C)cc3)CC2)c([N+](=O)[O-])c1`, for which the “hERG current change (%, negative = inhibition) at 1uM” value is reported as -67.2%. With `CCCN1CCC(N2CCN(c3ccc([N+](=O)[O-])cc3)CC2)CC1`, the “hERG current change (%, negative = inhibition) at 1uM” value was -62.7%.

Take `COc1ccc(C(CCNCc2ccccc2)c2ccc(F)cc2)cc1` (stereo not shown): the “hERG current change (%, negative = inhibition) at 1uM” value is reported as -17.7%.

With `CC(OC(=O)CCC(=O)c1cccs1)C(=O)NC1CCCCC1C` (stereo not shown), the “hERG current change (%, negative = inhibition) at 1uM” value is on record as 0.622%. Then `Cl.OC(COCC1COc2ccccc2O1)CN1CCN(c2ccccc2F)CC1` (stereo not shown), with -19.9%; and `Cc1ccc(C(C)NC(=O)CSc2ccc(S(=O)(=O)N3CCOCC3)cn2)cc1C` (stereo not shown), with 5.8%.

As for `COc1cccc(NC(=S)N(CCCN2CCOCC2)C(C)c2cc3ccccc3o2)c1` (stereo not shown), the “hERG current change (%, negative = inhibition) at 1uM” value was determined as 10.6%. For `COc1ccc(CCNC(=O)c2ccc3c(c2)OCO3)cc1`, the “hERG current change (%, negative = inhibition) at 1uM” value came out at 11.4%. `CN1CCN(c2ccc([N+](=O)[O-])cc2C(=O)c2ccc(Cl)cc2)CC1`: the “hERG current change (%, negative = inhibition) at 1uM” value is on record as -24.3%. The figure for `CN1C(=O)CC(N2CCN(c3ccc(Cl)c(Cl)c3)CC2)C1=O` (stereo not shown) is 1.54%; for `O=C(c1cc([N+](=O)[O-])ccc1N1CCOCC1)N1CCN(c2ccc([N+](=O)[O-])cc2)CC1` it is -74%. The figure for `Cn1c(CCN2CCCCC2)nc2cc([N+](=O)[O-])ccc21` is -54.8%. Turning to `CCOc1ccccc1OCC(=O)OCC(=O)c1c(N)n(CC(C)C)c(=O)n(C)c1=O`, the “hERG current change (%, negative = inhibition) at 1uM” value is reported as -9.86%. For `OCCC1CN(Cc2ccc(F)cc2)CCN1CCc1ccccc1` (stereo not shown), the “hERG current change (%, negative = inhibition) at 1uM” value was found to be -48%. For the compound `CCN(CC)S(=O)(=O)c1ccc(Cl)c(C(=O)Nc2nncs2)c1`, the “hERG current change (%, negative = inhibition) at 1uM” value amounted to 15.1%. As for `COc1ccccc1C(C)Nc1nc(-c2cccnc2)nc2ccccc12` (stereo not shown), the “hERG current change (%, negative = inhibition) at 1uM” value was determined as 12.2%. Take `CCOC(=O)C1(CCOc2ccccc2)CCN(Cc2ccc(O)c(OC)c2)CC1`: the “hERG current change (%, negative = inhibition) at 1uM” value is reported as -69.9%. Regarding `COc1ccc(-n2cc(-c3ccc(OC(F)F)cc3)[n+]3c2CCCCC3)cc1.[Br-]`, the “hERG current change (%, negative = inhibition) at 1uM” value is listed as -52.9%. As for `O=C(NCCO)/C(=C/c1cccc([N+](=O)[O-])c1)NC(=O)c1ccco1`, the “hERG current change (%, negative = inhibition) at 1uM” value was found to be 9.43%. The figure for `CCCn1c(SCC(=O)Nc2cccc(C(=O)OC)c2)nnc1-c1cccnc1` is -22.5%.

Turning to `COc1ccccc1/C=C/C(=O)NCC(=O)N/N=C(\CCC(=O)O)c1ccccc1`, the “hERG current change (%, negative = inhibition) at 1uM” value is -2.9%. Take `CC(C)CN1CCC(=O)N([C@H](COc2ccccc2)Cc2ccccc2)CC1`: the “hERG current change (%, negative = inhibition) at 1uM” value is -29.8%. Consider `Clc1ccc2c(c1)C(c1ccccc1Cl)=NCc1nnc(Br)n1-2.c1ccccc1`, for which the “hERG current change (%, negative = inhibition) at 1uM” value is 2.57%. The figure for `COc1ccccc1C(=O)Nc1ccnn1C1CCN(C(=O)C2CCOC2)CC1` (stereo not shown) is 4.19%; for `O=C(CC(C(=O)O)c1c[nH]c2ccccc12)c1ccccc1` (stereo not shown) it is 9.56%; for `Cc1nc2ccccc2cc1C(=O)Nc1ccccc1Cl` it is 3.5%. As to `O=C1OC(N2C(=O)CC[C@H]2C(=O)Nc2ccc(F)c(F)c2)c2ccccc21` (stereo partly shown), the “hERG current change (%, negative = inhibition) at 1uM” value worked out at 8.61%. Then `N=C(N)Cc1ccccc1Sc1ccccc1.O=C(O)/C=C\C(=O)O`, with 5.87%. In the case of `Cc1ccc(S(=O)(=O)Nc2ccc3c(c2)nc(CCN2CCCC2)n3C)cc1`, the “hERG current change (%, negative = inhibition) at 1uM” value is -13.7%. On to `CCN1CCN(c2ccc(S(=O)(=O)N3CCCCC3)cc2NC(=O)c2ccc([N+](=O)[O-])o2)CC1`, for which the “hERG current change (%, negative = inhibition) at 1uM” value was -73.3%.

With `CCN(CC)CCSc1nnc2c3cc(C)ccc3n(Cc3ccccc3)c2n1`, the “hERG current change (%, negative = inhibition) at 1uM” value was -81.6%. With `Cc1cc2c(cc1C)N(Cc1ccc(Cl)cc1)C1=NCCCN12`, the “hERG current change (%, negative = inhibition) at 1uM” value was found to be -28.4%.

With `O=C(NNc1ccccc1F)c1ccccc1`, the “hERG current change (%, negative = inhibition) at 1uM” value came out at 2.87%. For `COc1ccc(CC(=O)Nc2c(C(=O)N3CCN(c4ncccn4)CC3)oc3ccccc23)cc1`, the “hERG current change (%, negative = inhibition) at 1uM” value is given as -21.4%.
